{"source": "PubChem BioAssay (EPA / NIEHS)", "note": "Several values for one entry are separate records, joined by “and”; a condition that tells them apart may be missing. Identical values can stand only once. Inconclusive results are not listed. Activity calls are given as the source filed them. How the source made its calls: active means hit-call score of the fitted dose curve at least 0.9, where 1 is the maximum; inconclusive means response in the unintended direction; inactive means score below 0.9.", "data": [{"biological_target": "Cellular tumor antigen p53 (Homo sapiens) (UniProt P04637)", "sequence (P04637 whole entry, looked up)": "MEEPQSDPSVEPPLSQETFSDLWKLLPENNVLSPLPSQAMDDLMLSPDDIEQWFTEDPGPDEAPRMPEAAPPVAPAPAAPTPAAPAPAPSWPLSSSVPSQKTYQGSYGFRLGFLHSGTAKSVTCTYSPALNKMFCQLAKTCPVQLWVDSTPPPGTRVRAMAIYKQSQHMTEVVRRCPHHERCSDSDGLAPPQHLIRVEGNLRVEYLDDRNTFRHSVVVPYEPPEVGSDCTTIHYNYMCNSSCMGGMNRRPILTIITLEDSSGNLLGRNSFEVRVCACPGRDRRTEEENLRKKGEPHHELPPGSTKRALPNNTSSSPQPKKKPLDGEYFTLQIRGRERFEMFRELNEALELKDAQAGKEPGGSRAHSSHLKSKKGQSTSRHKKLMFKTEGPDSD", "experiment": "TOX21_p53_BLA_p4_ratio: Tox21 HCT-116 p53 Agonism Beta-lactamase Assay, Ratio, Phase 4 (AID 2283601)", "outline": "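Signal is the blue/green (460nm/530nm) ratio of cleaved versus uncleaved CCF4-AM substrate, read after 2 h substrate loading. Cells were HCT116 carrying the p53-responsive beta-lactamase reporter, dosed 16 h at 37C, 5% CO2; CellTiter-Glo measured in parallel.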", "values": [{"smiles": "CC(=O)Nc1ccc(C)cc1C", "outcome": "inactive"}, {"smiles": "O=C(O)c1cn(-c2ccc(F)cc2)c2cc(N3CCNCC3)c(F)cc2c1=O", "outcome": "inactive"}, {"smiles": "COc1cc(C=O)ccc1OC(=O)C(C)C", "outcome": "inactive"}, {"smiles": "CC(=O)OCc1ccc2c(c1)OCO2", "outcome": "inactive"}, {"smiles": "O=c1cc(-c2ccccc2)oc2cc(O)cc(O)c12", "AC50": "46.1 µM (active)"}, {"smiles": "CC(C)=CCC[C@](C)(O)[C@@H]1CC=C(C)CC1", "outcome": "inactive"}, {"smiles": "O=C(O)CCCCCCCC(=O)O", "outcome": "inactive"}, {"smiles": "Nc1cccc(S(=O)(=O)c2cccc(N)c2)c1", "outcome": "inactive"}, {"smiles": "BrC1CCC(Br)C(Br)CCC(Br)C(Br)CCC1Br", "note": "(stereo unspecified)", "AC50": "63.7 µM (active) and 50.3 µM (active)"}, {"smiles": "Nc1cc([N+](=O)[O-])ccc1O", "outcome": "inactive"}, {"smiles": "CC1=CCC2C(C1)C2(C)C", "note": "(stereo unspecified)", "outcome": "inactive"}, {"smiles": "Clc1nc(C(Cl)(Cl)Cl)c(Cl)c(Cl)c1Cl", "outcome": "inactive"}, {"smiles": "O=C(O)COCCN1CCN(C(c2ccccc2)c2ccc(Cl)cc2)CC1", "note": "(stereo unspecified)", "outcome": "inactive"}, {"smiles": "C[Si](O[Si](C)(C)C)O[Si](C)(C)C", "outcome": "inactive"}, {"smiles": "OC[C@H]1O[C@H](O[C@]2(CCl)O[C@H](CCl)[C@@H](O)[C@@H]2O)[C@H](O)[C@@H](O)[C@H]1Cl", "outcome": "inactive"}, {"smiles": "FC1(F)C(F)(F)C(F)(F)C2(F)C(F)(C1(F)F)C(F)(F)C(F)(F)C1(F)C(F)(F)C(F)(F)C(F)(F)C(F)(F)C12F", "note": "(stereo unspecified)", "outcome": "inactive"}, {"smiles": "Nc1ccc(S(N)(=O)=O)cc1", "outcome": "inactive"}, {"smiles": "O=S(=O)(O)c1ccc(O)c2ncccc12", "outcome": "inactive"}, {"smiles": "COc1ccc(NC(=O)CC(C)=O)cc1", "outcome": "inactive"}, {"smiles": "CN1[C@@H]2CC(OC(=O)[C@H](CO)c3ccccc3)C[C@H]1[C@@H]1O[C@@H]12", "note": "(stereo partly specified)", "outcome": "inactive"}, {"smiles": "CC[C@]12CCCN3CCc4c(n(c5ccccc45)[C@@](O)(C(=O)OC)C1)[C@@H]32", "outcome": "inactive"}, {"smiles": "CCCC(=O)C(C)=O", "outcome": "inactive"}, {"smiles": "CCCCNC(=O)NS(=O)(=O)c1ccc(N)cc1", "outcome": "inactive"}, {"smiles": "CC(CCO)CCc1ccccc1", "note": "(stereo unspecified)", "outcome": "inactive"}, {"smiles": "Cc1ccc2ccccc2n1", "outcome": "inactive"}, {"smiles": "COc1ccc(OC)c(OC)c1", "outcome": "inactive"}, {"smiles": "COCCOCCOCCOCCOCCO", "outcome": "inactive"}, {"smiles": "c1ccc(CCCc2ccccn2)cc1", "outcome": "inactive"}, {"smiles": "CCC(C(=O)NC(N)=O)c1ccccc1", "note": "(stereo unspecified)", "outcome": "inactive"}, {"smiles": "C=C(C)C(=O)NCCCN(C)C", "outcome": "inactive"}, {"smiles": "O=Cc1ccc(Cl)c([N+](=O)[O-])c1", "outcome": "inactive"}, {"smiles": "CCCCC/C=C/C=C/C=O", "outcome": "inactive"}, {"smiles": "CC(CN1c2ccccc2Sc2ccccc21)N(C)C", "note": "(stereo unspecified)", "outcome": "inactive"}, {"smiles": "O=C(Oc1ccccc1)c1ccc(O)cc1", "outcome": "inactive"}, {"smiles": "CC(C)c1ccc(C(C)C)cc1", "outcome": "inactive"}, {"smiles": "CCCc1ccccc1O", "outcome": "inactive"}]}]}
